About 83,000 compounds went through this panel and 20% of them were active in at least one assay; those are over-represented in the sample as a whole.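 For each line, cells grew in 96-well plates with the test compound present at a single concentration for 48 hours.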 A number with no mark means an inactive call. Active and inactive are the calls of the source.
test system: LOX IMVI melanoma; assay: NCI-60 one-dose screen, 48 h (100 = growth as untreated, 0 = no growth, -100 = all killed); conditions: 10 µM unless noted
Description: Growth inhibition of the LOX IMVI human tumor cell line is measured as a screen for anti-cancer activity. Cells are grown in 96 well plates and exposed to the test compound for 48 hours. Compounds are tested at a single concentration, which is 10^-5 M for most compounds. The reported endpoint is percent growth (GI% or GIPRCNT), where numbers from 0 - 100% represent growth inhibition, and numbers from -100% - 0 represent cell death. For example, a value of 40 represents 60% growth inhibition. A value of 0 means no net growth occurred over the course of the experiment. A value of -40 indicates 40% of cells at the beginning of the experiment died by the end of the experiment. A value of -100 means all cells are dead at the end of the experiment.
NCI-60 Human Tumor Cell Lines Screen was performed using the standard one-dose NCI protocol, which is described in more detail at https://dtp.cancer.gov/discovery_development/nci-60/default.htm.
Compounds with GIPRCNT values below 10 were considered active. Activity score was based on GIPRCNT using the following formula: […]
Score is 0 for GIPRCNT values of 100 or above, 50 for GIPRCNT values of 0, and 100 for GIPRCNT values of -100.

SMILES | growth
O=C1NCCN1/N=C/c1c(Cl)nc2n1CCS2 | 101%
CC[n+]1c(C)ccc2cc(C)ccc21 | 90.8%
CC#Cc1nc(Nc2cc(C)[nH]n2)c2ccccc2n1 | -58.5% [100 µM] (active)
COc1ccc(CN2C(=O)/C(=C\C(=O)c3ccc(OCCN4CCCCC4)cc3)c3ccccc32)cc1 | 8.81% (active)
Cc1ccc(NC(=O)CCl)cc1Cl | 6.84% (active)
CCCCCCNC(=O)Oc1ccc(/C(=C(/C)Cc2ccc(OC)cc2)c2ccc(OCCN3CCCCC3)cc2)cc1 | 82.9%
COc1ccc(-c2nc(SCC(C)C)nc(Nc3ccccc3)c2C#N)cc1 | 80.1%
COc1ccc(-c2nc(SCC(C)C)nc(Nc3ccc(C(=O)O)cc3)c2C#N)cc1 | 88%
C=C(C)C(C(=O)OCC)(C(=O)OCC)C(C)C | 102%
Cc1ccc(C(=O)Nc2ccc(CN3CCN(C)CC3)c(C(F)(F)F)c2)cc1C#Cc1cnc(N)c2ccc(F)cc12 | -91.4% (active)
COc1cc(NC(C)CCCN)c2nccc(C)c2c1OC (stereo not given) | 58.5%
CCOC(=O)C1CCCN1C(=O)C1(NC(C)=O)CCCC1 (stereo not given) | 104%
CCCCCCNC(=O)Oc1ccc(/C(=C(/C)Cc2ccc(OC)cc2)c2ccc(OCCN(C)C)cc2)cc1 | -15.9% (active)
COc1ccc(C2=C/C(=C\c3ccc(Cl)cc3)C(=O)NN2C(=S)NN)cc1 | 101%
CN1CCN(Cc2ccc(NC(=O)c3cncc(C#Cc4c(N)ncc5ccc(F)cc45)c3)cc2C(F)(F)F)CC1 | -8.63% (active)
Cc1c([C@H](C(Cl)Cl)[C@H](O)[C@H]2C[C@H](C)C(=O)O2)ccc2c1C(=O)[C@H]1[C@H]2C[C@@H](Br)[C@@]23O[C@@H](CO[C@H]2O)CC13C (stereo not given in full) | 33.4%
COc1cc(-c2nn(-c3ccc(NC(=O)c4cc(Cl)cc(Cl)c4)cc3)cc2-c2ccncc2)ccc1Cl | 71.6%
COc1ccc(/C=N/c2cc(C(C)(C)C)nn2-c2ccccc2)cc1 | 99.8%
O=C(O)c1ccc(Br)nc1 | 97.2%
CC(C)(C)c1cc(C[P+](c2ccc(Cl)cc2)(c2ccc(Cl)cc2)c2ccc(Cl)cc2)cc(C(C)(C)C)c1O | 92.6%

SMILES | growth
CCn1cc(C(=O)O)c(=O)c2cc(F)c(N3CCN(S(=O)(=O)c4ccc(Cl)cc4)CC3)cc21 | 19.9%
CCN(CC)c1ccc2nc3ccc(N=Nc4ccc(O)cc4)cc3[n+](-c3ccccc3)c2c1 | 36.5%
O=C(Nn1cnc2ccccc21)N1CCCC1 | 98.1%
C[C@@H](c1ccc2c(c1)[nH]c1ccc(Cl)cc12)c1nc2ccccc2[nH]1 | 88.2%
Clc1ccc(N/N=C(/c2ccccc2)c2ccccn2)nc1 | 21.5%
CCCNC(=O)Oc1ccc(/C(=C(/CC)Cc2ccccc2)c2ccc(OCCN(CC)CC)cc2)cc1 | 63.9%
COc1cc2cn3c4ccc(O)cc4[nH]c(=O)c3c2cc1OC | 0.607% (active)
Cc1ccc([C@@H]2C[C@H](O)Cc3ccccc3N2)s1 | 101%
COc1cc(OC)c2c(=O)cc(-c3ccccc3)oc2c1 | 97.5%
C[C@@H](c1ccc2c(c1)[nH]c1ccc(Cl)cc12)c1nc2ccc(Cl)cc2[nH]1 | 85.4%
COc1cc(-c2nc3c(c(C)nc4c3nnn4-c3ccccc3)c(=O)o2)cc(OC)c1OC | 101%
O=C(/C=C/c1cccc(O)c1)c1cccc(-n2cc(-c3ccc(Cl)cc3)[nH]c2=O)c1 | -92.1% (active)
C#CCCCCCCC[C@@H]1OC(=O)[C@H]([C@@H](C)CC)NC(=O)[C@H]([C@@H](C)CC)NC(=O)CC(=O)[C@@H]1C | 92.1%
COc1cc(NC(=O)CSc2nc3ccc(Cl)cc3c(=O)n2-c2ccc(F)cc2)cc(OC)c1OC | 73.5%
CC(=O)OCC1O[C@@H](OC(C)=O)[C@@H](NC(=O)NS(=O)(=O)c2ccccc2)C(OC(C)=O)[C@@H]1OC(C)=O (stereo not given in full) | 99.6%
O=C(O)COc1ccc([N+](=O)[O-])cc1Cl | 100%
COC(=O)[C@H](Cc1cn(C)cn1)NC(=O)[C@H](CC(=O)OCc1ccccc1)NC(=O)Nc1cc(C(F)(F)F)cc(C(F)(F)F)c1 | -85.3% [100 µM] (active)
COc1ccc(-c2nc(N)n(C(=S)Nc3ccccc3)n2)cc1 | 94.3%
CCOC(=O)CCCCCCCCC(=O)OCC | 96.9%
COC(=O)C(C)[C@H]1CC[C@@H]2[C@]1(C)CC=C1[C@]23C=C[C@]2(C[C@@H](OC(C)=O)CC[C@]12C)C(C(=O)OC)C3C(=O)OC (stereo not given in full) | 91.7%

Reference: PubChem BioAssay (NCI)
